In the supplement of paper PMC4466236:
The full ranking holds about 33,000 sequences; the median of “E-score (dimensionless, -0.5 to 0.5)” is about -0.058, and the highest 2% start at about 0.35. This is one part of a sample in which the highest values are shown more often than they occur.

Test system: MvaT
Test: PBM 8-mer E-score (mean of HK and ME arrays) (E-score (dimensionless, -0.5 to 0.5)); higher = stronger relative binding preference
Protocol: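 Protein binding microarray: GST-tagged full-length MvaT (P. aeruginosa PAO1) bound to two universal double-stranded 60-mer arrays (ME and HK), each with a constant 25-mer primer and a variable 35-mer region covering all 8-mers. The 8-mer E-score (rank-based, range -0.5 to 0.5, >0.45 = specific binding) is the mean of the two arrays.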

Sequence | PBM 8-mer E-score
CCTCAACC | -0.226
AAGTTAAC | 0.379
AAGTAATC | 0.186
TAGTGAGA | 0.0304
CATATGTA | 0.252
CAGCAAAC | 0.014
CTGTTACA | 0.111
TCAAACGA | 0.0344
CCATATTA | 0.353
AACTTTCA | 0.351
AACATGTA | 0.347
AGGCTGAT | -0.0817
GAGTTAAC | 0.254
CAAATTAA | 0.286
GGTTAATA | 0.276
ATAATACG | 0.354
GATAACTA | 0.198
AATTAACC | 0.262
CATGTATA | 0.264
ATCATAAG | 0.161
GCGGAGGA | -0.291
CATATTAG | 0.305
ATATGTAC | 0.368
CGTCACCA | -0.18
AATACTAT | 0.297

Sequence | PBM 8-mer E-score
CTCGGAAG | -0.0476
AACAATAG | 0.294
AACATGTT | 0.295
CGCTGTAC | -0.228
AGGCTTAC | -0.247
GAGATCGC | -0.123
GAACATTC | -0.0126
AGCGTCGC | -0.197
ATAGTTTA | 0.35
CCTATTTA | 0.212
ATTATAAG | 0.432
TAAAGTTA | 0.315
ACTGAAAG | -0.0474
AATTAAAT | 0.452
AACTTATA | 0.415
AATATACG | 0.331
TAGTTAAA | 0.273
CACCTAAG | -0.143
AACAACTA | 0.335
ATGGCCAG | -0.256
TAGCTATA | 0.241
TGTTTAAA | 0.387
AACTTAAC | 0.323
ACCAGACG | -0.141
ACACCGGC | -0.133

Sequence | PBM 8-mer E-score
GAGTATAA | 0.273
GATATAGC | 0.127
AATTAAAG | 0.355
ATAAAGGA | 0.0948
CCTATCTC | 0.0122
ACAATCAA | 0.21
ATCATTAC | 0.235
GAAGATGA | -0.128
AACGCTTA | 0.0532
AGAATTAG | 0.00537
GTAAGTAA | 0.207
GATTAACA | 0.278
GAAGCAAC | -0.0872
ATAAATAC | 0.362
CTAAATCA | 0.0639
AGAATAAC | 0.232
CCCTAAGG | -0.289
ATGAATAA | 0.368
CTAATTAG | 0.35
CTTGAACA | -0.0207
AAAACTTT | 0.354
CGCACGTA | -0.1
CTCAATTA | 0.234
ATTTGTTG | 0.172
CTATTAAA | 0.283

Sequence | PBM 8-mer E-score
AAATATGA | 0.241
ATAAAATG | 0.249
GCCTACGA | -0.271
CCTATTAA | 0.249
CCGGCTAC | -0.217
CTAATTAC | 0.322
AGGGCCCG | -0.227
TATCGAAA | 0.144
AACTAAAT | 0.351
AGTATAGA | 0.0904
GATATACA | 0.205
CGGCACAC | -0.0132
TAGCATCA | 0.0156
CATAAAAA | 0.179
GGTTATAA | 0.344
ATGTTGGA | 0.125
GTATTCTA | 0.112
CAAAGATC | -0.0152
CCGAATAG | -0.0201
AGGCACCT | -0.217
AAATGCCT | -0.0883
AAGGACGT | -0.149
ATTTTATA | 0.366
ACGTGGCC | -0.18
CAATACAA | 0.199

Sequence | PBM 8-mer E-score
TAGTAAAA | 0.315
GCATTAAC | 0.114
AACACCCG | 0.00525
CAATCAGC | -0.0173
AAATATTT | 0.463
AACTTATG | 0.372
GATCTGAC | -0.0641
AAGTTAGA | 0.302
CATAAATG | 0.112
TAATTCTA | 0.278
ATTATGAA | 0.269
CGGTTATC | 0.0552
GGATTAAC | 0.111
CATTAAAA | 0.201
AATTAATT | 0.469
CTCATATC | -0.0618
ATAAAAAA | 0.387
CGGGCCAA | -0.118
GAATTAGA | 0.106
TCGATCCA | -0.213
CAATTCAC | 0.0398
AGTTGCAT | 0.182
GGGCTCCA | -0.168
ACAGGCAC | -0.193
ATTAATGA | 0.363

Sequence | PBM 8-mer E-score
ACACCTCC | -0.0337
ACATTAGG | 0.0719
CTAATTTC | 0.0429
CACATATA | 0.405
GCATTAAA | 0.256
CCATCAAC | -0.145
CTAATATC | 0.299
GATTATAA | 0.41
GTTATTGA | 0.311
ATAATGTA | 0.401
GTATTAAA | 0.313
AGACCTCG | -0.132
TAACATAA | 0.303
AAGAATAT | 0.316
GTAAATTA | 0.391
CATATACA | 0.275
ATTTAATC | 0.346
AAATTCCG | 0.108
ACTATGTG | 0.172
TAGTTAGA | 0.178
AGTATAAG | 0.272
ACAACTTA | 0.357
AATTAAGG | 0.37
TAGATATA | 0.368
GGGCCACC | -0.382

Sequence | PBM 8-mer E-score
CTATAGTA | 0.223
CCTACTTA | 0.251
CTATTACA | 0.267
ATATACTG | 0.322
GAATTACA | 0.175
TAATATCA | 0.421
TATTATCA | 0.404
CGCGGTGA | -0.142
CTGTCCAC | -0.113
AATACGGG | -0.0239
GTAAGCGA | 0.0773
GACGCAGC | -0.356
GCTATAAA | 0.217
TAGTATAA | 0.384
CTATAGAA | 0.103
AACTTATT | 0.398
GGCCAGAA | -0.026
GATATTGA | 0.228
ACACATTG | 0.113
CGTGTCCA | -0.105
ACAAAATG | 0.0821
ATTAAATG | 0.373
ATGCGGTA | -0.111
CTTTAAAG | 0.25
ATATATCA | 0.427
